The list is not random: actives were taken first. Their share in the collection is about 7.4%.
3T3 cytotox – kills NIH 3T3 cells; AID 1345082; Potency, µM (highest dose often 96.7 µM), most hits filed as inhibitors; NIH 3T3 viability, CellTiter-Glo ATP luminescence, 48-72 h; 4.3% of 94,000 active; further: nearly all actives have a fitted effect of over 55% in size
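ATP-dependent luminescence (CellTiter-Glo) served as the viability signal for NIH 3T3 cells treated with compound for 48 or 72 hr at 37 °C.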
HEK293 tox – HEK 293 cell cytotoxicity. HEK 293 viability, ATP luminescence (CellTiter-Glo), 48-72 h. 6.6% of 94,000 active. AID 1345083. Potency, µM (doses to about 115 µM), usual class: inhibitors; further: nearly all actives have a fitted effect of over 60% in size
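Cells seeded first (HEK 293, 250 cells/well), then compound added by pintool. Incubation ran 48 or 72 hr at 37 degree Celsius. CellTiter-Glo was added and luminescence imaged after 10 min at room temperature.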
SNCA expr inh – reduces expression of the alpha-synuclein gene; 0.17% of 140,000 active; HEK-293 SNCA-luciferase knock-in, luminescence, 24 h; Potency, µM (doses to about 57.2 µM), actives largely listed as inhibitors; AID 1671194; further: nearly all actives have a fitted effect of over 45% in size
hNpr1 antagonist – antagonists of human natriuretic peptide receptor Npr1 | P16066 | HEK293 hNpr1 GloSensor cGMP, ANP-stimulated luminescence | Potency, µM (top dose mostly 46.3 µM), actives largely listed as inhibitors | 1.6% of 76,000 active; calls by dose curve; further: nearly all actives have a fitted effect of over 60% in size
Target sequence (P16066 whole entry, looked up): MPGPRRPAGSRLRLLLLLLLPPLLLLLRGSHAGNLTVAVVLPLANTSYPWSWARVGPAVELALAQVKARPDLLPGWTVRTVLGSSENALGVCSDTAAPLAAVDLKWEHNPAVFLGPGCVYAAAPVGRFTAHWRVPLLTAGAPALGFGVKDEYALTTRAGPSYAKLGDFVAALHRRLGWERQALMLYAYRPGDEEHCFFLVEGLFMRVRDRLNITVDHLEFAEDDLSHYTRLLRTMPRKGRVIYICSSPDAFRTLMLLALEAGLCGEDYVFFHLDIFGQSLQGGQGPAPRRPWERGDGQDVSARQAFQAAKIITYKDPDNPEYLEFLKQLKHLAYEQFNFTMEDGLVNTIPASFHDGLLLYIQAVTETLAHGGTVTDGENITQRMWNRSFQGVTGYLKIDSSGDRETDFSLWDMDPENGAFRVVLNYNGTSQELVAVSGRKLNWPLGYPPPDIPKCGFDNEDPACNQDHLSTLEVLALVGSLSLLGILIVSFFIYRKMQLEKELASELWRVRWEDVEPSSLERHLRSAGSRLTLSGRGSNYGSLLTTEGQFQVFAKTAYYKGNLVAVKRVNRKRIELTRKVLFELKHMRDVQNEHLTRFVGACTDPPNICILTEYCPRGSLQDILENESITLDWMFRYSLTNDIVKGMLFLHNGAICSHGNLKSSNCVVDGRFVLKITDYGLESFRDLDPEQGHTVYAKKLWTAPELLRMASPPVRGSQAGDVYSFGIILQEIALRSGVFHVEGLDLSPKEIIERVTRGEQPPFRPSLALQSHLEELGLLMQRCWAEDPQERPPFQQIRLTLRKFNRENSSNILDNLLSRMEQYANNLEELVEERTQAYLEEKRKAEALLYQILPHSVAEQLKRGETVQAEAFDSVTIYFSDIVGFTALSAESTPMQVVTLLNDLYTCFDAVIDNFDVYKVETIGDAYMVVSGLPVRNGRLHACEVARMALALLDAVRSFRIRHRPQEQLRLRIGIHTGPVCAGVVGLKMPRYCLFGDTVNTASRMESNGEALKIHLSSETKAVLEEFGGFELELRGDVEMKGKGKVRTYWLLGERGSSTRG
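Compound pre-incubated 30 min at room temperature on GloSensor-loaded HEK293 cells stably carrying hNpr1 and the pGS-40F cGMP biosensor. Stimulation uses hNppA at 0.1 nM final; luminescence is taken at baseline and 20 min post-agonist.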
FLuc inh – Photinus pyralis luciferase inhibition; P08659; purified P. pyralis luciferase, luminescence, biochemical; Potency, µM (titrated, usually from 115 µM), most hits filed as inhibitors; 2.5% of 76,000 active; further: nearly all actives have a fitted effect of over 65% in size
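FLuc 10nM, D-luciferin 10uM, ATP 10uM, Mg acetate 10mM, Tris acetate pH 7.5, Tween/BSA; cpd qHTS; enzyme added last; CCD luminescence.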
SNCA viab count – counter-screen for SNCA expression inhibitors: cell viability; HEK-293-SNCA-luc viability, GF-AFC fluorescence, 24 h; Potency, µM (titrated, usually from 57.1 µM), most hits filed as cytotoxic; 0.12% of 150,000 active; AID 1671193; further: nearly all actives have a fitted effect of over 30% in size
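Cytotoxicity counterscreen: after 24 h compound treatment of genome-edited SNCA-luciferase HEK-293 cells, live-cell protease substrate GF-AFC read by fluorescence after 30 min; activity scaled between DMSO (0%) and medium-only (-100%), curves Hill-fitted.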
Hits are given with their value; . = inactive; ? = inconclusive; / = no result given; ! = not active in a repeat; [ ] = dose if it differs, or a comment. Unless noted, the call rests on the fitted dose curve; in most records, active means well fitted curve in the direction sought with a large enough effect; inconclusive means small, poorly fitted or top-dose-only effect, or another doubt; inactive means no such curve, though single readings can be large; an effect the other way counts as inactive or inconclusive.

SMILES | 3T3 cytotox | HEK293 tox | SNCA expr inh | hNpr1 antagonist | FLuc inh | SNCA viab count
CCN1c2cc(C(=O)Nc3ccc(Br)cc3)ccc2C(=O)N2CCCCCC21 (stereo not given) | 40µM | ? | . | . | . | .[12.5 µM]
Cc1nc2cccnc2n1CC1CCCN(S(=O)(=O)c2cccc(Cl)c2)C1 (stereo not given) | ? | ? | . | ? | . | .
Cc1nnc2ccc(N3CCCN(C(=O)C4CCCC4)CC3)nn12 | . | . | / | / | / | /
N#Cc1ccc(C(=O)NC2CCN(c3cc(-c4ccccc4)[nH]n3)CC2)cc1 | ? | ? | . | . | . | .
O=C(NC1CCCN(c2cc(-c3ccc(F)cc3)[nH]n2)C1)c1cccc(Cl)c1 (stereo not given) | 17.8µM | 35.5µM | . | . | . | ?
CC(C)NC(=O)C1CCN(Cc2ccccc2-c2ccccc2F)CC1 | . | . | . | / | / | .
Cc1cnc(CC2CCN(Cc3cccc(F)c3)C2)n1CC1CC1 (stereo not given) | ? | ? | . | / | / | .
COc1cccc(C(=O)NC2CCN(c3ccc4nnc(-c5ccccc5)n4n3)C2)c1 (stereo not given) | . | . | / | / | / | /
COCCS(=O)(=O)c1ncc(CN2CC[C@@H]3CCCC[C@H]3C2)n1Cc1ccccc1 | ? | 44.7µM | . | . | . | .
CN1c2cc(C(=O)Nc3cccc(OC(F)(F)F)c3)ccc2C(=O)N2CCCCC21 (stereo not given) | ? | 18µM | . | ? | ? | .[12.5 µM]
O=C(c1cccc(Cl)c1)N1CCC(C(=O)N2CCC(N3Cc4cccn4C3=O)CC2)CC1 | . | ? | . | / | / | .
O=C(Nc1nc2ccccc2s1)C1CC(=O)N(c2n[nH]c3cccc(F)c23)C1 (stereo not given) | 25.1µM | 12.6µM | ? | . | . | .
O=C1Cc2c(-c3ccccc3Cl)n[nH]c2CN1Cc1ccccc1F | ? | ? | . | . | . | .
CCc1ccc(NC(=O)Cn2c(-c3ccc(Cl)cc3)nc(C)c(CCO)c2=O)cc1 | 45µM | 40µM | . | . | . | .
COc1ccc(-c2cc(N3CCCC(NC(=O)Cc4ccc(OC)c(OC)c4)C3)n[nH]2)cc1 (stereo not given) | ? | 35µM | . | ? | ? | .
c1ccc(CNC[C@H]2Cn3c(-c4ccc5c(c4)OCCO5)cnc3CO2)cc1 | . | ? | . | . | . | .
CCOCC(=O)N1CCN(c2nnnn2-c2ccccc2)CC(O)C1 (stereo not given) | . | . | . | . | . | .
CO[C@H]1CN(C2CCN(C(=O)c3cc(C)n(C)n3)CC2)[C@H]1c1cccnc1 | . | . | . | / | / | ?
C[n+]1cc2c3c(ccc2c2ccc4cc5c(cc4c21)OCO5)OCO3 | / | / | ? | / | / | 12.6µM!
COCCCNc1nc(-c2c(C)noc2C)cc2cc(C(C)C)oc12 | ? | 89µM | . | . | . | .
O=C(NCc1ccc(F)c(F)c1)c1ccc2oc(-c3ccccn3)nc2c1 | . | ? | . | / | / | ?
COc1ccccc1Cn1c(=O)c(C(=O)NCc2cccc(Cl)c2)nc2cccnc21 | ? | . | . | / | / | .
CN1CC(=O)N(c2ccccc2F)Cc2c(NCCCc3ccccc3)ncnc21 | ? | ? | . | . | . | .
CN(C)c1ccc(-n2c(=O)c(C(=O)NCC(F)(F)F)nc3cccnc32)cc1 | . | . | . | / | / | .
Cc1noc(-c2nc(-c3ccccc3C)no2)n1 | . | . | . | . | ? | .
SMILES | 3T3 cytotox | HEK293 tox | SNCA expr inh | hNpr1 antagonist | FLuc inh | SNCA viab count
CC(C)CNC(=O)c1cn2cc(-c3cccnc3)sc2n1 | ? | ? | . | / | / | .
COc1ccc(F)cc1-c1ccc(CN2CCC(NC(=O)c3ccc(NC(C)=O)cc3)C2)cc1 (stereo not given) | 20µM | ? | / | / | / | /
COc1ccccc1Nc1ccnc(N2CCCC(C(=O)NCCCc3ccccc3)C2)n1 (stereo not given) | ? | 50µM | . | / | / | .[12.5 µM]
O=C(NCc1ccc(F)c(F)c1)c1cn2cc(-c3ccc(C(F)(F)F)cc3)sc2n1 | 45µM | 56µM | . | / | / | .
O=C(NC1CC1)c1cc(C2CC2)nc2c1c(C1CCCN1)nn2-c1ccccc1 (stereo not given) | 32µM | 79µM | . | / | / | .
CCOc1ccc(C(=O)Nc2ccc3oc(-c4ccc(C)cc4C)nc3c2)cc1Br | / | / | . | / | / | .
COc1ccc(-c2ccc(C(=O)N3CCN(C(=O)c4ccccc4Cl)CC3)cc2)nn1 | . | ? | / | / | / | /
O=C(NCC1CC1)C1CCN(c2nccc(Nc3ccccc3Cl)n2)CC1 | 31.6µM | 31.6µM | . | / | / | .[12.5 µM]
O=C(Nc1ccc(Oc2ccccc2)cc1)N[C@H]1CO[C@H]2[C@@H]1OC[C@H]2OC(=O)Nc1cccc2ccccc12 | ? | 17.8µM | ? | ? | . | .
COC(=O)NC1CCCN(Cc2ccc(-c3cc(C)cc(C)c3)cc2)C1 (stereo not given) | 45µM | 40µM | . | / | / | .
O=C1COc2ccc(-c3cn[nH]c3)nc2CN1Cc1ccc(C(F)(F)F)cc1 | 10µM | ? | . | . | . | .
Cc1nn(-c2ccccc2)c2c1C(C)N(CC1CN(C(=O)c3ccc4c(c3)OCO4)C1)C2=O (stereo not given) | 20µM | ? | / | / | / | /
CC(C)NS(=O)(=O)c1ccc2c(c1)nc(-c1ccc(-c3ccn[nH]3)o1)n2C(C)C | ? | ? | . | . | . | .
CC(=O)N1CCCN(C(=O)c2cc(-c3cc(Cl)cc(Cl)c3)nc3c2cnn3C)CC1 | ? | 79µM | / | / | / | /
Cn1cnc2cc(-c3ccc(CO)cc3)cc(C(=O)NCc3cccnc3)c21 | ? | . | . | . | . | .
O=C(Nc1nc2c(s1)CCC2)C1CC(=O)N(c2n[nH]c3cc(Br)ccc23)C1 (stereo not given) | 17.8µM | ? | . | . | . | ?
COc1ccc(-c2cc(C(=O)NCCc3ccccc3F)c3cnn(C)c3n2)cc1 | ? | 32µM | . | / | / | .
COc1ccc(F)cc1-c1ccc(CN2CCC(NC(=O)c3ccc(Cl)cc3)C2)cc1 (stereo not given) | 14µM | ? | / | / | / | /
O=C(Cc1ccsc1)Nc1cnc(-c2ccccc2)nc1 | ? | ? | . | ? | 5µM | .
COc1ccc(-c2[nH]nc3ncc(-c4ccccc4OC)nc23)c(C)c1 | ? | 89µM | . | . | . | .
CCOc1ccc(CC(=O)N2CCC3(CC2)N=C(c2ccc(Cl)cc2)NO3)cc1 | ? | ? | . | ? | . | .
O=C(NC1CCCC1)N1CCCC(C(=O)N2CCCC2c2nc3ccncc3[nH]2)C1 (stereo not given) | . | . | . | / | / | .

High-throughput results from PubChem BioAssay.
